Pf growth 96h: Primary qHTS for delayed death inhibitors of the malarial parasite plastid, 96 hour incubation; P. falciparum luciferase reporter growth, 96 h; Potency, µM (top dose mostly 28.7 µM), without a hit: at the top dose activity change, negative = inhibition, actives largely listed as inhibitors; 6.9% of 320,000 active; AID 504834, 2011; further: on the % scale 0 is the no-effect control and ±100 the full control effect
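Plates of compound plus infected erythrocytes (2% hematocrit, 0.05% parasitemia final) incubate 96 hours, 37 C, 5% CO2. Detection reagent added; reduced luminescence from the parasites' luciferase reporter flags inhibition.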
Vaccinia Venus: qHTS for Stage-Specific Inhibitors of Vaccinia Orthopoxvirus: Venus Reporter Primary qHTS; Vaccinia virus Venus reporter expression, fluorescence; Potency, µM (series often up to 36.5 µM), for the others: at the highest dose activity change, negative = inhibition, usual class: inhibitors; 0.46% of 330,000 active; AID 720580, 2013; calls by dose curve; tested in A549 cells; further: on the % scale 0 is the no-effect control and ±100 the full control effect; nearly all actives have a fitted effect of over 30% in size
NS1 function inh: qHTS Assay for Inhibitors of Influenza NS1 Protein Function | AID 2326, 2010 | Potency, µM (highest dose often 46.1 µM), without a hit: at the highest dose activity, positive = more growth | 0.4% of 270,000 active; calls by dose curve; further: actives are rising curves; nearly all actives have a fitted effect of over 50% in size
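In this qHTS, NS1 from influenza A is expressed in budding yeast, where it slows growth. Cells are switched from glucose to 2% galactose medium (pH 6.0, -URA), treated with compound, and growth recovery is read at OD600.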
VACV mCherry inh: qHTS for Stage-Specific Inhibitors of Vaccinia Orthopoxvirus: mCherry Reporter Primary qHTS | AID 720579, 2013 | 0.63% of 310,000 active | Vaccinia virus mCherry reporter infection, fluorescence | Potency, µM (doses to about 36.5 µM), without a hit: top-dose activity change, negative = inhibition, actives largely listed as inhibitors; calls by dose curve; tested in A549 cells; further: on the % scale 0 is the no-effect control and ±100 the full control effect; nearly all actives have a fitted effect of over 35% in size
HCV inh: qHTS Assay for Inhibitors of Hepatitis C Virus (HCV). Huh7.5.1 HCVcc-Cre infection, luciferase reporter, 44 h. Potency, µM (highest dose often 41.8 µM), for inactives: top-dose activity change, negative = inhibition, most hits filed as inhibitors. 3.4% of 340,000 active. AID 651820, 2012; further: on the % scale 0 is the no-effect control and ±100 the full control effect
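A cell-based infection assay in which seeded cells (1,000 per well) receive test compound after 4 h, are inoculated with HCVcc-Cre at approximately 0.5 moi, and are incubated 44 h before luminescence detection.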
Pf growth 48h: Primary qHTS for delayed death inhibitors of the malarial parasite plastid, 48 hour incubation | P. falciparum luciferase growth in erythrocytes, 48 h | Potency, µM (doses to about 28.7 µM), inactives show at the top dose activity change, negative = inhibition, usual class: inhibitors | 5.9% of 310,000 active | AID 504832, 2011; further: on the % scale 0 is the no-effect control and ±100 the full control effect
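First compound was added to culture medium, then infected red cells at 0.1% parasitemia and 2% hematocrit (final). After incubation at 37 C under 5% CO2, luciferase detection reagent was dispensed and light output recorded.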
* = called active by the depositor; i = inactive; ? = inconclusive; · = no result shown; [ ] = dose if it differs, or a comment. Most compounds without a hit are left out; they make up all but 11% or so of the library. Unless noted, the call rests on the fitted dose curve; in most records, active means well fitted inhibition curve with a large enough effect; inconclusive means small, poorly fitted or top-dose-only effect, or another doubt; inactive means no such curve, though single readings can be large or run the other way. Potency means the concentration at half of the fitted maximal effect.

SMILES	Pf growth 96h	Vaccinia Venus	NS1 function inh	VACV mCherry inh	HCV inh	Pf growth 48h
CCc1nc(SCc2ccccn2)[nH]c(=O)c1C	17%	-5%	3%	-8%	5%	21%
COc1ccc(OCCSc2ccc(S(=O)(=O)N3CCCC3)cn2)cc1	?	·	·	·	11µM*	?
COC(=O)[C@H](C(C)C)N(Cc1ccccc1)S(=O)(=O)CCN1CCN(c2ccccc2)CC1	·	?	·	-25%	?	·
CCCCN(Cc1ccco1)S(=O)(=O)c1csc(C(N)=O)c1	9.3µM*	·	-4%	·	8%	16%
O=C(CSc1ccc2c(c1)OCCO2)NCCN1C(=O)CSC1=O	?	-11%	3%	·	17%	37%
CCCCC(CC)C(=O)Nc1cc(C(=O)NCc2ccc(C)cc2)ccc1N1CCC2(CC1)CC(c1ccccc1)=NO2 (stereo not given)	2.1µM*	-10%	?	i	-8%	3.3µM*
Cc1ccc(C)c(N2N=C(C(=O)Nc3ccccc3N3CCCC3)CCC2=O)c1	?	-24%	-2%	-20%	?	?
Cc1ccc(NC(=S)N/N=C/c2ccc([N+](=O)[O-])s2)cc1	31%	?	-37%	10µM*	?	9.3µM*
CC12CC(O)C3c4ccc(O)cc4CCC3C1CC/C2=N\O (stereo not given)	22%	·	8%	·	-5%	17%
CC(=O)Nc1ccccc1C(=O)C(=O)Nc1ccccc1	7.4µM*	-5%	6%	-10%	-13%	64%
O=C(COC(=O)CSc1ccccc1)NC1CCS(=O)(=O)C1 (stereo not given)	·	-15%	·	-23%	·	·
CCOC(=O)c1cc2c(nc1NC(=S)Nc1ccccc1)CC(C)(C)OC2	10µM*	-9%	13%	-13%	-12%	-13%
Cn1cc(Br)c(C(=O)Nc2sc3c(c2C(N)=O)CCCC3)n1	4.1µM*	-26%	-6%	?	-9%	39%
CNc1ccc(/C=C/C(=O)c2ccc(C)cc2)cc1[N+](=O)[O-]	12µM*	-4%	-3%	-12%	-19%	9%
COc1ccccc1Oc1ccc2c(c1)C(=O)N(c1ccc(C)cc1)C2=O	45%	-5%	-2%	i	-4%	0%
Cc1ccc(-c2nn3c(-c4ccco4)nnc3c3ccccc23)cc1S(=O)(=O)NCC1CCCO1 (stereo not given)	-24%	-13%	-33%	-12%	5%	?
COc1ccc(C2=NN(C(=O)c3ccco3)C(c3cc4ccccc4nc3Cl)C2)cc1 (stereo not given)	11%	·	?	·	-10%	-11%
CCC(C)NCC(O)(c1ccc(Cl)cc1)c1ccc(Cl)cc1 (stereo not given)	2.9µM*	2%	·	-12%	-16%	?
CNC(=S)N/N=C(\C)c1ccc(C(C)(C)C)cc1	?	-16%	-3%	i	?	-9%
Cc1oc2c(O)c(O)ccc2c(=O)c1-c1cnn(-c2ccccc2)c1	-15%	·	-54%	·	-19%	?
Cc1ccc(C(=O)NCCN2C3=NC[C@H](C(C)C)N3C[C@H]2Cc2ccc(O)cc2)cc1Br	2.6µM*	-25%	5%	-10%	?	4.7µM*
CCN(CC)CP(=O)(c1ccccc1)c1ccccc1	·	-4%	-3%	·	-3%	6%
COc1cc(NC(=O)c2ccc([N+](=O)[O-])o2)ccc1NC(=O)c1cccs1	39%	10µM*	·	10µM*	?	?
Cc1ccc(S(=O)(=O)/N=C2\C=C(NS(=O)(=O)c3ccccc3)C(=O)c3ccccc32)c(C)c1	·	12%	·	?	-1%	·
Cc1ccc(CC(=O)O/N=C(\N)c2ccccn2)cc1	-15%	·	-9%	·	6%	90%
SMILES	Pf growth 96h	Vaccinia Venus	NS1 function inh	VACV mCherry inh	HCV inh	Pf growth 48h
Cn1c(=O)n(Cc2ccccc2)c(=O)c2c1nc1n2CCN1Cc1ccco1	?	·	·	·	?	-21%
O=C1CCC([N+](=O)[O-])C(c2ccc3c(c2)OCO3)N1 (stereo not given)	10µM*	·	5%	·	6%	19%
COc1cccc(-n2nnnc2SCC(=O)c2ccc(NC(C)=O)cc2)c1	2%[5.75 µM]	-9%	?	i	-1%	5%
CCOc1ccc(NC(=S)NNC(=S)Nc2cccc(C(F)(F)F)c2)cc1	13µM*	?	5%	?	-17%	?
O=C(COC(=O)CCc1ccccc1)NCc1ccc2c(c1)OCO2	·	6%	·	-13%	-2%	·
CC(C)OCCCNC(=O)c1ccc2c(c1)S(=O)(=O)c1ccccc1C2=O	9.3µM*	-4%	-7%	-15%	·	-22%
O=S(=O)(c1ccccc1)N1CCC(N2CCN(c3ccccc3)CC2)CC1	25%	·	13%	·	·	24%
CCOc1ccccc1N1CCN(C(=O)c2cc(C)oc2C)CC1	·	·	-1%	·	?	?
O=C(Nc1ccc(N2CCN(c3ncccc3C(F)(F)F)CC2)nc1)c1cccs1	2.3µM*	20µM*	-55%	14µM*	11µM*	0.37µM*
O=C(OCn1nnc2ccccc2c1=O)c1cccnc1Cl	28%	-4%	-9%	-4%	7%	·
O=c1c2ccccc2nc2oc3ccccc3n12	13µM*	17%	-13%	-7%	18%	98%
O=C(Cc1ccc(Cl)c(Cl)c1)Nc1ccccc1N1CCCC1	12µM*	·	-5%	·	?	-12%
COc1ccc(C2CC(=O)c3cnc(N4CCc5ccccc54)nc3C2)cc1OC (stereo not given)	?	·	2%	·	·	?
CCOc1ccc(C(CC(=O)O)NC(=O)CCCOc2ccc(Cl)cc2C)cc1 (stereo not given)	?	-2%	3%	-3%	0%	-3%
CCOc1ccc(N2CC(=O)N(c3ccc(OCC)cc3)CC2=O)cc1	0%	·	2%	·	4%	30%
Cn1c(C(=O)N2CCCC(C(=O)NCCCc3ccccc3)C2)cc2sccc21 (stereo not given)	?	-20%	-13%	?	?	?
CN(C)S(=O)(=O)Oc1ccc(Cl)cc1C(=O)Nc1cccc(C(F)(F)F)c1	?	·	-9%	·	11µM*	?
CCOC(=O)c1ccc(NC(=O)NCc2ccn(CC)n2)cc1	-5%	·	-6%	·	-6%	-5%
COc1ccc(NC(=O)N(Cc2cc3cc(C)ccc3[nH]c2=O)CC2CCCO2)cc1 (stereo not given)	-13%	·	?	·	?	3.3µM*
Cc1ccc2nc(NC(=O)c3ccc(Cl)s3)sc2c1	-102%	?	-5%	5%	-9%	·
Cc1nn(-c2ccccc2)c(Cl)c1C(=O)NCCCCNC(=O)c1c(C)nn(-c2ccccc2)c1Cl	·	-9%	3%	·	?	13µM*
COC(=O)CCC(=O)OC1(C)C(=O)C=C2C=C(C3CC3)N(CCc3c[nH]c4ccccc34)C=C2C1=O (stereo not given)	?	-9%	12%	i	-11%	12µM*
CCCCCCCCCCCCCC[N+](C)(C)Cc1ccccc1	2.7µM*	?	·	?	·	1.7µM*

Source: PubChem BioAssay
